Shiga inhibitor = Shiga toxin inhibition. Vero cells, Shiga toxin protein synthesis inhibition reporter. inhibition, % at 38.7 µM. hit rate 9.2% among 290,000; in the data active means inhibition mostly above about 28%, no sharp cut-off; inactive means mostly below about 43%; further: 0% is about no effect
LmPK inh = LmPK (Leishmania mexicana) enzyme inhibition; Q27686; purified LmPK, Kinase-Glo ATP luminescence, 1 h; Potency, µM (titrated, usually from 57.5 µM), for the others: at the top dose activity change, negative = inhibition, actives largely listed as inhibitors; hit rate 0.37% among 290,000; AID 1721; further: potency means the concentration at half of the fitted maximal effect; on the % scale 0 is the no-effect control and ±100 the full control effect
Target sequence (Q27686 whole entry, looked up): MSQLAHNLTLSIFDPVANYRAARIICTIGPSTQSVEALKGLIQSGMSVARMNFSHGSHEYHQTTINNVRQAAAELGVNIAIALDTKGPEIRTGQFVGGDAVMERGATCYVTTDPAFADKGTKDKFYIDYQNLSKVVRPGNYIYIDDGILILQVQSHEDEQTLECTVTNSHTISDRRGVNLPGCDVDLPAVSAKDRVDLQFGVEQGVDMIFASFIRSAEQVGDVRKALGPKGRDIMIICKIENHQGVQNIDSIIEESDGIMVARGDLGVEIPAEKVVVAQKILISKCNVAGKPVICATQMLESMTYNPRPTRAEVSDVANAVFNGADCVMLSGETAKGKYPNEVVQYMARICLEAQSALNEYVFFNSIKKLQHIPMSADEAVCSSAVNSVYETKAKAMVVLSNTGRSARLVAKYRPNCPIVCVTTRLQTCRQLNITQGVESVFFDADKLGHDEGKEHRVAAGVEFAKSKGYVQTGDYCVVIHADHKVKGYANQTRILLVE
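In 50 mM imidazole pH 7.2 with 7 mM MgCl2, LmPK (0.1 nM) turned over PEP (0.5 mM) and ADP (0.1 mM) for 1 h at room temperature. Luciferase read-out of ATP.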
RE007 growth inh = less growth of the S. pombe RE007 Vpr strain; S. pombe RE007 Vpr strain, BacTiter-Glo ATP luminescence, 24 h; Potency, µM (series often up to 92.2 µM), without a hit: top-dose activity change, negative = less growth, actives largely listed as inhibitors; hit rate 0.21% among 360,000; active means well fitted falling curve with a large enough effect; further: potency means the concentration at half of the fitted maximal effect; on the % scale 0 is the no-effect control and ±100 the full control effect; nearly all actives have a fitted effect of over 50% in size
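Fission yeast RE007 carrying one integrated HIV-1 vpr copy, seeded at OD 0.01 in PMG+AL medium with 23 nL pinned compound. Grown 24 h at 30 degrees; viability read by BacTiter-Glo luminescence after 5 min.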
CHX counter = counter-screen hit for Shiga toxin inhibitors, cycloheximide | max response, % | hit rate 12% among 300,000 | cell reporter, cycloheximide protein synthesis inhibition counterscreen; in the data active means max response mostly above about 13%, no sharp cut-off; inactive means mostly below about 14%; further: read at 38.3 µM for the half of the compounds with a filed dose; 0% is about no effect
TbPYK inhibitor = T. brucei pyruvate kinase inhibition | TbPYK enzyme, Kinase-Glo Plus ATP luminescence, 45 min | AID 624173 | Potency, µM (highest dose often 76.8 µM), without a hit: at the highest dose activity, negative = inhibition, most hits filed as inhibitors | hit rate 0.12% among 410,000; further: potency means the concentration at half of the fitted maximal effect; on the % scale 0 is the no-effect control and ±100 the full control effect; nearly all actives have a fitted effect of over 50% in size
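Quantitative HTS: titrated library compounds versus trypanosomal pyruvate kinase in TEA buffer (pH 7.2) containing KCl, MgCl2, BSA and Tween-20. Reactions were initiated with ADP, 130 uM final. Kinase-Glo Plus luminescence was read after 45 min at RT.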
Giardia FBPA inh = blocks Giardia fructose-bisphosphate aldolase activity; hit rate 0.71% among 290,000; purified Giardia FBPA; Potency, µM (top dose mostly 59.6 µM), for the others: at the top dose activity, negative = inhibition, most hits filed as inhibitors; AID 2451; A8B2U2; further: potency means the concentration at half of the fitted maximal effect; on the % scale 0 is the no-effect control and ±100 the full control effect; nearly all actives have a fitted effect of over 55% in size
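40 nM FBPA preincubated 10 min at RT with compound (up to 57.5 uM final), then substrate plus GAPDH/TPI/NAD/arsenate coupling and diaphorase/resazurin added. Fluorescence read after 20 min at RT, 525/598 nm.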
* = called active by the depositor; [ ] = remark or other dose. This excerpt belongs to a sample that is enriched for hits. Unless noted, the call rests on the fitted dose curve; in most records, active means well fitted curve in the direction sought with a large enough effect; inconclusive means small, poorly fitted or top-dose-only effect, or another doubt; inactive means no such curve, though single readings can be large; an effect the other way counts as inactive or inconclusive.

Results for CCOC(=O)N(C)C[C@H]1OCc2cnnn2CCCC(=O)N([C@H](C)CO)C[C@H]1C ?
RE007 growth inh: -9.2%; TbPYK inhibitor: 3.4%

What do the screens show for `COc1ccc(CCN2C(=O)CCC2(C)c2nnnn2-c2ccc3c(c2)OCCO3)cc1OC` (centres undefined)?
RE007 growth inh: 5.1%; TbPYK inhibitor: -0.2%

How did O=C(Nc1cccnc1)c1cn(-c2ccccc2)nc1-c1cccs1 do in these assays?
Shiga inhibitor: 5.6; LmPK inh: -2.5%; RE007 growth inh: 10.0%; CHX counter: 3.9; TbPYK inhibitor: 2.9%; Giardia FBPA inh: -3.8%

How did COc1cc2c(cc1OC)-c1nnc(C)n1C(C)(C)C2 do in these assays?
Shiga inhibitor: -16.6; LmPK inh: 9.6%; RE007 growth inh: -3.5%; CHX counter: -4.6; TbPYK inhibitor: 0.3%; Giardia FBPA inh: -1.6%

How did Cc1cccc(CC2CC(=O)N(c3nc4ccccc4s3)C2=O)c1 (centres undefined) do in these assays?
Shiga inhibitor: -6.7; LmPK inh: 3.3%; RE007 growth inh: 136.9%; CHX counter: -1.5; TbPYK inhibitor: 2.0%; Giardia FBPA inh: -0.1%

Results for CCOC(=O)c1[nH]c(C)c(C(=O)Nc2ccc(C)c(Cl)c2)c1C ?
Shiga inhibitor: 7.9; LmPK inh: 5.3%; RE007 growth inh: -8.0%; CHX counter: 9.0*; TbPYK inhibitor: -4.3%; Giardia FBPA inh: 2.7%

Results for CCn1c(SC)nnc1-c1sc2cc(Cl)ccc2c1Cl ?
Shiga inhibitor: 70.8*; LmPK inh: 5.7%; RE007 growth inh: -5.7%; CHX counter: 13.5*; TbPYK inhibitor: -10.0%; Giardia FBPA inh: -14.5%

Results for O=C(/C(=C/O)N=Nc1ccccc1Cl)c1ccccc1 ?
Shiga inhibitor: 97.6; LmPK inh: 4.7%; RE007 growth inh: inconclusive; CHX counter: 30.8*; TbPYK inhibitor: -1.3%; Giardia FBPA inh: 0.8%

Results for O=C(CC(c1ccccc1O)N1CCCCC1)N1CCCCC1 (centres undefined) ?
Shiga inhibitor: 34.6*; LmPK inh: -12.1%; RE007 growth inh: -2.9%[3.69 µM]; CHX counter: 40.9*; Giardia FBPA inh: 2.7%

Results for COc1ccc(-n2c(COc3cccc(C)c3)nnc2SCC(=O)NCc2ccco2)cc1 ?
Shiga inhibitor: 35.3*; LmPK inh: 2.0%; RE007 growth inh: 8.3%; CHX counter: 29.7*; TbPYK inhibitor: 0.6%; Giardia FBPA inh: 26.2%

Results for CCC(=O)NC(=S)Nc1ccccc1F ?
Shiga inhibitor: 27.0; LmPK inh: 0.0%; RE007 growth inh: -13.9%; CHX counter: 6.1; TbPYK inhibitor: 0.1%; Giardia FBPA inh: 11.0%

Results for CC(C)(C)S(=O)N1Cc2cn(Cc3ccccc3)c(=O)cc2[C@H]1CCO (some centres undefined) ?
RE007 growth inh: 7.8%; TbPYK inhibitor: -7.8%

How did N#Cc1ccc(-c2ccc(OCC3CNC(=O)O3)cc2)cc1 (centres undefined) do in these assays?
Shiga inhibitor: 65.4*; LmPK inh: -1.0%; RE007 growth inh: 1.4%; CHX counter: 47.3*; TbPYK inhibitor: -6.1%; Giardia FBPA inh: -16.2%

What do the screens show for `CCOC(=O)c1sc(NC(=O)c2ccc(S(=O)(=O)N(C)C)cc2)cc1C`?
Shiga inhibitor: -10.8; LmPK inh: 5.2%; RE007 growth inh: -8.0%[3.69 µM]; CHX counter: -0.8; Giardia FBPA inh: -13.7%

What do the screens show for `Cc1cc(C)nc(Nc2n[nH]c(-c3ccccc3Br)n2)n1`?
Shiga inhibitor: 110.2*; LmPK inh: -12.9%; RE007 growth inh: -9.1%; CHX counter: 47.6*; TbPYK inhibitor: 3.7%; Giardia FBPA inh: 1.0%

How did COc1cccc(C2=NOC(C(=O)N3CCC4(CC3)OCCO4)C2)c1 (centres undefined) do in these assays?
Shiga inhibitor: 96.5*; LmPK inh: -26.5%; RE007 growth inh: 12.7%; CHX counter: 52.4*; TbPYK inhibitor: -5.0%; Giardia FBPA inh: 7.1%

What do the screens show for `Cc1ccc(NC(=O)COC(=O)c2cc(Cl)cc(Cl)c2)c(Br)c1`?
Shiga inhibitor: -10.1; LmPK inh: 0.6%; CHX counter: -4.9; TbPYK inhibitor: -12.2%; Giardia FBPA inh: 7.5%

How did c1ccc(-c2cnc(CSc3nnc4ccccn34)o2)cc1 do in these assays?
Shiga inhibitor: 53.5*; LmPK inh: -11.0%; RE007 growth inh: -9.5%; CHX counter: 40.2*; TbPYK inhibitor: -21.0%; Giardia FBPA inh: inconclusive

How did CCOC(=O)c1ccc(NC(=S)Nc2ccc(C)cc2)cc1 do in these assays?
Shiga inhibitor: 28.6; LmPK inh: 0.7%; RE007 growth inh: -7.3%; CHX counter: 12.3; TbPYK inhibitor: 0.3%; Giardia FBPA inh: -0.2%
